From PubChem
Hits are enriched below; roughly 3.2% of the tested compounds scored in any of these assays.
TcdB inh – TcdB glycohydrolase inhibition. P18177. TcdB glycohydrolase enzymatic assay, plate reader. inhibition, % at 9.99 µM. 0.24% of 350,000 active. AID 652162
Yp Topo-I inh – blocks Yersinia pestis topoisomerase I activity. 0.064% of 360,000 active. activity, % at 10 µM. AID 504884. Y. pestis Topo-I cleavage product accumulation, plate reader; in the data active means activity above about 50%, passing the limit was not always enough
GDH-TPI counter-1 – inhibits GDH-TPI coupling enzymes, artifact for Mtb FBA screen; inhibition, % at 4.8 µM; AID 588335; 1.2% of 360,000 active; GDH-TPI coupled enzyme counterscreen, NADH absorbance; in the data active means inhibition above about 30%;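 further: 0% = DMSO wells and 100% = wells lacking the enzyme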
Mtb FBA inh – inhibits M. tuberculosis FBA enzyme; inhibition, % at 1 µM; purified M. tuberculosis FBA, fluorescence read-out; 2.3% of 360,000 active; AID 588726; in the data active means inhibition above about 27%;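 further: 0% = vehicle and 100% = reference inhibitor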
PrPC TRFRET – cell surface PrPC inhibition, primary TR-FRET screen. AID 720596. 0.43% of 370,000 active. TR-FRET read-out. inhibition, % at 13.8 µM; in the data active means inhibition above about 24%; further: 0% = median of the test wells and 100% = reference compound wells
Mtb FBA confirm – Mtb FBA inhibition, confirmed. shares compounds with Mtb FBA inh. purified M. tuberculosis FBA, fluorescence read-out. inhibition, % at 1 µM. 78% of 5,600 active. AID 651616; in the data active means inhibition above about 27%;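 further: 0% = vehicle wells and 100% = reference inhibitor wells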
GDH-TPI counter-2 – inhibits GDH-TPI coupling enzymes, flagging Mtb FBA hits | shares compounds with Mtb FBA inh | GDH-TPI coupled enzyme counterscreen, fluorescence | inhibition, % at 1 µM | 81% of 5,600 active
* hit, by the source's call; nt = not tested or not shown; + = active, no number. Unless noted, no stated cut-off is given here; in the data, active means inhibition above about 10%; inactive means the rest.

SMILES	TcdB inh	Yp Topo-I inh	GDH-TPI counter-1	Mtb FBA inh	PrPC TRFRET	Mtb FBA confirm	GDH-TPI counter-2
Cc1cc(C)c(C#N)c(N2CCCC2)n1	-1	5	13	30*	4	135*	92*
C[C@@H](NC(=O)[C@@H]1[C@@H](CO)[C@@H]2Cn3c(cccc3=O)[C@H]1N2Cc1cccnc1)c1ccccc1	2	nt	nt	nt	nt	nt	nt
Nc1cccc(-c2nc3ccc(C(=O)c4ccccc4)cc3[nH]2)c1	-2	-4	16	2	18	nt	nt
CN(C)C(=O)C[C@H]1CC[C@@H]2[C@H](COC[C@@H](O)CN2CC2CCCCC2)O1	0	nt	nt	nt	nt	nt	nt
COC(=O)C[C@@H]1C[C@H]2c3cc(NC(=O)c4cccnc4)ccc3O[C@H]2[C@H](CO)O1	-1	nt	nt	nt	nt	nt	nt
COc1cccc(S(=O)(=O)Nc2ccc3c(c2)[C@@H]2C[C@@H](CC(=O)NCC(F)(F)F)O[C@@H](CO)[C@@H]2O3)c1	-1	nt	nt	nt	nt	nt	nt
CC1(C)CC(n2c(NCCO)nc3c(c2=O)C2(CCCC2)Cc2ccccc2-3)CCO1 (stereo unspecified)	nt	8	11	38*	1	+	193*
Cc1ccnn1-c1ccc(C(=O)NCc2ccccc2CN2CCOCC2)cc1	1	15	4	58*	-10	+	+
COc1cccc(-c2cnc3c(c2)C(=O)N([C@H](C)CO)C[C@H](C)[C@H](CN(C)S(=O)(=O)c2cn(C)cn2)O3)c1	0	nt	nt	nt	nt	nt	nt
N#Cc1nc(-c2ccc(F)cc2)oc1NCc1ccco1	0	-5	6	71*	14	107*	73*
Cc1ccc(OCc2cc(C(=O)NC3CCCCC3)no2)cn1	-1	7	-3	-2	12	nt	nt
N#C/C(=C\c1cccc(Cl)c1)c1n[nH]c(Cn2cncn2)n1	nt	1	5	39*	-4	57*	43*
O=[N+]([O-])c1ccc(C=Nc2cccc3ccccc23)s1	nt	-2	-2	50*	nt	6	-1
CCCc1nc2ccc(C)cn2c1Cc1cccc(Cl)c1	-5	nt	nt	27*	0	+	168*
Cc1ccc(S(=O)(=O)c2c(N)n(NC(=O)c3ccccc3C)c3nc4ccccc4nc23)cc1	nt	-1	9	39*	-5	193*	143*
O=C1c2ccc(-c3ccc4c(c3)C(=O)N(CCCO)C4=O)cc2C(=O)N1CCCO	2	-2	2	36*	8	9	-5
Cc1ccc(SCc2cn3c(C)cc(C)nc3n2)cc1	1	-7	-1	5	-3	nt	nt
CCCN1C(=O)c2ccccc2NC1c1cc(OC)c(OC)c(OC)c1 (stereo unspecified)	nt	-7	2	71*	4	137*	114*
CCC(=O)N(C)C[C@H]1Oc2cc(C#CCN(C)C)ccc2S(=O)(=O)N([C@H](C)CO)C[C@@H]1C	2	nt	nt	nt	nt	nt	nt
COc1ccc(C(=O)N/N=C/c2cc3ccccc3[nH]c2=O)cc1	1	-9	50*	40*	-16	126*	106*
Cc1csc2ncc(C(=O)NCCC(c3ccccc3)c3ccccc3)c(=O)n12	1	-1	19	34*	5	101*	57*
COc1cc(NS(=O)(=O)c2ccc(NC(=O)c3cccs3)cc2)nc(OC)n1	2	-11	1	75*	5	-1	-8
C[C@@H]1CN([C@H](C)CO)S(=O)(=O)c2ccc(C3=CCCC3)cc2O[C@H]1CN(C)C(=O)c1ccncc1	0	nt	nt	nt	nt	nt	nt
Cc1cc(OCC(=O)N2CCN(c3cccc(Cl)c3)CC2)c2c(C)c(C)c(=O)oc2c1	0	14	7	2	3	nt	nt
Cc1cc(C)n2nc(C(=O)OCC(=O)c3ccccc3)nc2n1	1	0	0	28*	1	95*	68*
O=S(=O)(c1ccccc1)N1C[C@@H]2N[C@H](C1)C2c1ccc(/C=C/c2ccccc2)cc1 (stereo partly specified)	0	nt	nt	nt	nt	nt	nt
C[C@@H]1CN([C@H](C)CO)C(=O)c2cccc(NS(=O)(=O)c3ccc(F)cc3)c2O[C@H]1CN(C)CC1CC1	1	nt	nt	nt	nt	nt	nt
CC(=O)c1ccc2c(c1)c(C#N)c1ccccc1[n+]2[O-]	0	-4	16	94*	-12	8	0
